Source: PubChem BioAssay (NCI)
About 83,000 compounds went through this panel and 20% of them were active in at least one assay; those are over-represented in the sample as a whole.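 Growth was measured after 48 h exposure to one concentration of compound in 96-well plates. Values under 10 count as active.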 Values without a mark were called inactive. Activity calls are given as the source filed them.

System: HL-60(TB) leukemia
Experiment: NCI-60 one-dose screen, 48 h (100 = growth as untreated, 0 = no growth, -100 = all killed)
Conditions: 10 µM unless noted

Row | Compound | growth
1 | CCCCc1c(Nn2cnnn2)no[n+]1[O-] | 37.9%
2 | Cc1ccc(C(=O)NN2C(=O)/C(=C/C=C/c3ccc([N+](=O)[O-])o3)SC2=S)cc1 | 2.23% (active)
3 | Cc1noc2c(Cc3ccccc3)nn(CC(=O)N/N=C/c3ccc(Br)cc3)c(=O)c12 | 100%
4 | COc1ccc(/C=C/C(=O)c2ccc(S(=O)(=O)NCCNc3nc(N(C)C)nc(N4CCOCC4)n3)cc2)cc1 | 67.1%
5 | COc1ccc(/C=N/N=C(\C)c2ccc3c(c2)Nc2ccccc2S3)cc1O | 34.2%
6 | COc1ccc(/C(CSc2nnc(-c3c[nH]c4ccccc34)n2-c2ccccc2)=N/O)cc1 | 3.87% (active)
7 | Nc1nc(Nc2ccccc2)nn1Cc1c(Cl)cccc1Cl | 30%
8 | Cc1ccccc1[C@H]1C(C(=O)c2ccc(Cl)cc2)C2(N[C@@H]1c1ccccc1)C(=O)Nc1ccc(Cl)cc12 (some centres undefined) | -32.2% (active)
9 | COc1ccccc1-n1cc(C#N)c(N)c1C(=O)c1ccc(Cl)cc1Cl | 1.26% (active)
10 | CCN1C(=O)N(CC)C2NNC(Sc3c(C(=O)O)c4ccccc4n(CCC(C)C)c3=O)=NC21 (centres undefined) | -48.1% (active)
11 | Cc1ccc2c(c1)/C(=C/C(=O)c1cc3ccccc3oc1=O)C(=O)N2 | 53%
12 | O=C(Cc1ccc2c(c1)CN(C1CCC(=O)NC1=O)C2=O)NCc1cccc2ccccc12 (centres undefined) | -24.9% (active)
13 | C=CCn1c(O)c(N=Nc2nc(-c3cc4ccccc4oc3=O)cs2)c2ccccc21 | 111%
14 | Nc1nc(C(F)(F)F)cs1 | 102%
